PubChem BioAssay

Legend:
[1] = molecular target: Tumor necrosis factor receptor superfamily member 10B (Homo sapiens) (UniProt O14763); test: viability loss of caspase-8 NB7 cells with TRAIL – with/without TRAIL, luminescence panel, confirmation (AID 651596); conditions: NB7 neuroblastoma + caspase-8, TRAIL sensitization, NB7 Caspase-8, with TRAIL, mean of runs, at 10 µM, stronger effect = higher value
[2] = as above; conditions: NB7 neuroblastoma + caspase-8, without TRAIL, NB7 Caspase-8, without TRAIL, mean of runs, at 10 µM

Sequence of Tumor necrosis factor receptor superfamily member 10B (Homo sapiens) (O14763 whole entry, looked up): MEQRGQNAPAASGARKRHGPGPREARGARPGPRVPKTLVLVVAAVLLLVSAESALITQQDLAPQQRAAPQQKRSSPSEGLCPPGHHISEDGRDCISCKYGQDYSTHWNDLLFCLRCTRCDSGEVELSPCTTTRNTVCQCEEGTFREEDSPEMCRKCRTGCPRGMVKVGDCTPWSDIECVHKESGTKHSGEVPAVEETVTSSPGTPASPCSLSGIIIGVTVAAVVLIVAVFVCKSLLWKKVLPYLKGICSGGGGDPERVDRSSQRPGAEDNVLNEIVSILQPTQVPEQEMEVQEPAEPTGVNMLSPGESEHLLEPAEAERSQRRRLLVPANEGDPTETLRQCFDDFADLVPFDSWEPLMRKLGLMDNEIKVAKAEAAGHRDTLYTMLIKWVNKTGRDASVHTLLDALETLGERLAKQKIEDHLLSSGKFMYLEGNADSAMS

Row | Compound | activity [1] [%] | activity [2] [%]
1 | O=C(Nc1ccc(Cl)cc1)/C(=C/c1cccc(O)c1)c1nc2ccccc2s1 | 95.7 | 98.1
2 | Cc1cccc(-n2ncc3c(N4CCCC4)ncnc32)c1 | 75.4 | 73.6
3 | COc1ccc(Cn2c(SCc3cc(C)ccc3C)nc3cc(OC)c(OC)cc3c2=N)cc1 | 94.9 | 97.8
4 | O=C(N/N=C/c1cc(Br)cs1)c1ccc2c(c1)OCCO2 | 78.8 | 77.9
5 | CCN1CCN(Cc2ccc(NC(=O)c3cc(NC(=O)c4cc5cccc(OC)c5o4)cc(OC)c3)cc2C(F)(F)F)CC1 | 59.2 | 79.5
6 | C/C(=N\Nc1cccc2cccnc12)c1ccccn1 | 69.8 | 59.6
7 | C=CCn1c(C)cc(C(=O)COC(=O)c2n[nH]c(=O)c3ccccc23)c1C | 74.4 | 57.4
8 | O=C(Nc1ccc(Cl)c(Cl)c1)Nc1ccccc1C(=O)O | 44.6 | 42.5
9 | Cc1ccc2nc(-c3ccc(NC(=O)COC(=O)c4ccco4)cc3)sc2c1 | 73.4 | 74.6
10 | COc1ccc(-c2ccc(NC(=O)c3ccco3)cc2)nn1 | 91 | 89.9
11 | CCc1ccc(C(=O)Nc2nnn(CC)n2)cc1 | 73.6 | 75.5
12 | CCCCC1CCC(C(=O)N(CCCC)c2c(N)n(CCCC)c(=O)[nH]c2=O)CC1 (centres undefined) | 81.5 | 77.5
13 | O=C(Nc1c(Cl)cc2c(c1Cl)Cc1cc([N+](=O)[O-])ccc1-2)C(Cl)Cl | 89.3 | 94.9
14 | O=C(OCc1cccc(C(F)(F)F)c1)c1cc(S(=O)(=O)N2CCOCC2)ccc1F | 36.8 | 21
15 | Nc1nc(-c2ccc(-c3ccccc3)cc2)cs1 | 51.2 | 50.7
16 | CSc1nc(NCCN(C)C)c2sc3nc(-c4ccco4)c4c(c3c2n1)CCC4 | 80.2 | 98.5
17 | CCN1CCN(Cc2ccc(NC(=O)c3ccc(C)c(NC(=O)c4c[nH]c5cc(C(F)(F)F)ccc5c4=O)c3)cc2C(F)(F)F)CC1 | 98.8 | 98.8
18 | O=C(Nc1nnc(/N=C/c2ccco2)s1)c1ccc(F)cc1 | 39.8 | 28.4
19 | Fc1ccc(-c2cnn3c(-c4cccs4)ccnc23)cc1 | 61.2 | 59.4
20 | COc1ccc(C(=O)Nc2ccc3ncccc3c2)cc1 | 87.7 | 85.3
21 | CC(=O)Nc1ccc(NC(=O)CSc2nnc(NC(=O)c3ccccc3F)s2)cc1 | 69.5 | 63.9
22 | COc1cc(C(=O)Nc2nc3ccccc3[nH]2)ccc1OC(F)F | 78.9 | 69.4
23 | CCOC(=O)c1sc(NC(=O)c2ccccc2OC)nc1C | 26.1 | 31.9

Row | Compound | activity [1] [%] | activity [2] [%]
24 | CCN(Cc1ccccc1)S(=O)(=O)c1ccc(C(=O)N(CCCN(C)C)c2nc3cc(C)cc(C)c3s2)cc1 | 23.3 | -11.7
25 | Nc1c(N(CCC2=CCCCC2)C(=O)COc2ccc(F)cc2Cl)c(=O)[nH]c(=O)n1Cc1ccccc1 | 88.3 | 79.4
26 | O=c1c2[nH]c3ccc(F)cc3c2ncn1C1CCCCC1 | 59.1 | 49.5
27 | CC(/C=N/NC(=O)c1ccco1)=C\c1ccccc1 | 73.5 | 71.2
28 | CC(C)(C)c1ccc(C(=O)O/N=C(\N)Cc2cccs2)cc1 | 98.6 | 77.5
29 | COc1ccc(Nc2nc(N)nc(CCl)n2)cc1 | 99.1 | 98.3
30 | Cc1ccc(C(=O)N/C(=C\c2ccc(-c3ccccc3[N+](=O)[O-])o2)C(=O)NCCCN(C)C)cc1 | 18.7 | 31.6
31 | C#Cc1ccc([C@@H]2C=C(C(=O)Nc3ccccc3)O[C@H](OCC)[C@H]2CCCO)cc1 | 90.8 | 91.5
32 | CN(C)c1ccc(-c2nc3ccccc3c(=O)[nH]2)cc1 | 91.9 | 92.5
33 | C/C(=N\Nc1nc2ccccc2[nH]1)c1ccccn1 | 51.5 | 68.5
34 | CN1CCN(Cc2nc3ccccc3c(=O)n2Cc2nc(-c3ccc4ccccc4c3)cs2)CC1 | 67.3 | 91.5
35 | CCCCCCCC(=O)Nc1ccc(C(=O)N/N=C/c2cccc([N+](=O)[O-])c2)cc1 | 69.3 | 75.9
36 | COc1ccc(/C=N/Nc2cc(C)nc3ccc(Br)cc23)cc1 | 61 | 78
37 | CNC[C@H](CC1CCCCC1)NC[C@H](Cc1ccccc1)NCCC12CC3CC(CC(C3)C1)C2 | 98.5 | 99.4
38 | OCC1OC(n2cnc3c(NCc4ccco4)ncnc32)C(O)C1O (centres undefined) | 46.1 | 54.3
39 | O=C(CC(Nc1ccc(Cl)cc1)C(=O)O)c1ccccc1 (centres undefined) | 60.6 | 73.2
40 | O=C(CCl)N=c1sccn1Cc1cccc2ccccc12 | 98.8 | 99.1
41 | O=C(/C=C/[C@H]1O[C@@H](n2cnc3c(NC(=O)c4ccccc4)ncnc32)[C@H](O)[C@@H]1O)NCC1CCCO1 (some centres undefined) | -2.52 | -37
42 | CCc1sc(C(=O)N2CCc3ccccc32)cc1C | 46.1 | 44.7
43 | CCc1ccc(C(=O)Cn2ncc(Cl)c(Cl)c2=O)cc1 | 99.2 | 99.4
44 | O=C1C(=Cc2ccc(Cl)cc2)CCc2ccccc21 | 85.8 | 78.7
45 | Nc1nc(N)c2cc(Sc3ccc4ccccc4c3)ccc2n1 | 61 | 73.9
46 | C/C(=N\NC(=O)c1nn(C)c(C)c1Br)c1cccc(NC(=O)c2ccc(F)cc2)c1 | 46 | 50.5

Row | Compound | activity [1] [%] | activity [2] [%]
47 | O=C(Nc1cccnc1Cl)c1ccc2c(Cl)c3c(nc2c1)CCC3 | 78.5 | 78.4
48 | COc1ccc(Oc2c(Cl)cnn(-c3ccc(C)cc3)c2=O)cc1 | 96.9 | 89.9
49 | Fc1ccc(-n2nnc(-c3cnc4ccccc4c3)n2)cc1 | 70.8 | 63.9
50 | COc1ccc(-c2ccc3ccccc3n2)cc1 | 32.4 | 16
51 | COc1ccc(C(=O)Nc2ccc3[nH]ncc3c2)cc1 | 78.3 | 77.1
52 | COc1ccc(/C=C/c2nc3ccccc3n2Cc2ccccc2OC)cc1 | 78.5 | 67.7
53 | CCS(=O)(=O)c1ncc(Cl)c(C(=O)Nc2ccc(S(=O)(=O)N3CCC(C)CC3)cc2)n1 | 95.2 | 98.8
54 | O=C(CC1SC(=Nc2ccccc2F)N(CCN2CCOCC2)C1=O)Nc1ccc(F)cc1F (centres undefined) | -3.85 | -7.28
55 | Cc1ccc(C(=O)c2no[n+]([O-])c2C(=O)c2ccc(C)cc2)cc1 | 98 | 92
56 | COc1ccc2nc(Nc3nc(-c4cc5ccccc5oc4=O)cs3)sc2c1 | 50.4 | 47.4
57 | CC(NC(=O)CCl)c1ccc(Cl)c(Cl)c1 (centres undefined) | 51 | 81.5
58 | CCOC(=O)c1c(NC(=O)COc2ccccc2OCC)sc2c1CC(C)(C)NC2(C)C | 95.8 | 99.3
59 | Cc1cc(C)n(-c2nc(Nc3ccccc3C(F)(F)F)nc(-n3nc(C)cc3C)n2)n1 | 51.8 | 71.9
60 | CCN(CC)c1ccc(/C=N/NC(=O)c2ccccn2)cc1 | 57.3 | 45.4
61 | Cc1ccc(-c2nc(N/N=C/c3cccnc3)c3ccccc3n2)cc1 | 94.3 | 88.2
62 | COc1cccc(NC(=O)Nc2ccc3c(c2)nc(C)n3C)c1 | 83.7 | 82.8
63 | O=S(=O)(c1ccccc1)c1nnn2c1nc(NC1CCN(Cc3ccccc3)CC1)c1ccccc12 | 97.9 | 48.9
64 | C=CCNC(=S)N/N=C/c1ccc(C(F)(F)F)cc1 | 18.5 | 8.22
65 | Cc1ccc2nc(-c3ccc(N)cc3)sc2c1 | 83.2 | 81.8
66 | N/C(=N\OC(=O)c1ccc([N+](=O)[O-])cc1Cl)c1ccccn1 | 90.2 | 87.3
67 | COc1ccccc1NC(CC(=O)c1ccccc1)C(=O)OCC(=O)c1ccc(C)c(C)c1 (centres undefined) | 73.5 | 66.2
68 | COc1cc(OC)cc(C(=O)Nc2nc3ccccc3[nH]2)c1 | 55 | 56.8
69 | COc1ccccc1/C=C/C1(C(=O)NC2CCCC2)CC(=O)N1c1ccc(C)cc1 (centres undefined) | 90.2 | 88.8

Row | Compound | activity [1] [%] | activity [2] [%]
70 | Cc1ccccc1/C(N)=N/OC(=O)/C=C/c1ccccc1 | 98.7 | 97.3
71 | O=C1CC(c2ccc3c(c2)OCCO3)Oc2ccc([N+](=O)[O-])cc21 (centres undefined) | 56.3 | 55.9
72 | COc1cccc(/C=C2/Sc3ccc(C(=O)NCCN4CCCCCC4)cc3NC2=O)c1 | 36 | 73.3
73 | COc1nn(-c2ccccc2)c(=O)c(Cl)c1Cl | 92.3 | 96.3
74 | COc1ccc(C(=O)Nc2ccccc2C(=O)N/N=C/c2ccccn2)cc1OC | 80.7 | 59.5
75 | Cc1ccc2oc(-c3ccccc3)c(C(=O)O)c(=O)c2c1 | 29.9 | 39.2
76 | CCc1cc2c(COC(=O)c3cc(S(=O)(=O)N4CCOCC4)ccc3F)cc(=O)oc2cc1O | 77.3 | 82.5
77 | Cc1ccc(-c2ccccc2NC(=O)CCl)o1 | 47.4 | 64.3
78 | O=C(CCl)N(O)c1ccc(C=Cc2ccccc2)cc1 | 40 | 53.7
79 | N#C/C(=C\c1cc(Cl)cc(Cl)c1O)C(=O)NC1CCCCC1 | 26.5 | 47.6
80 | Cn1c(N/N=C/c2cc3ccccc3nc2Cl)nc2ccccc21 | 92.3 | 94
81 | COc1ccc(C(=O)NNC(=S)NC(=O)/C=C/c2cccs2)cc1 | 36.2 | 42.2
82 | Cc1ccc(Nc2nc(N)c3ccccc3n2)cc1C | 83 | 78
83 | Cn1c(N)c(C(=O)COC(=O)c2cc(S(=O)(=O)N3CCOCC3)ccc2F)c(=O)n(C)c1=O | 90.6 | 93.8
84 | CC(C)C(=O)N1CCN(c2ccc(NC(=O)c3ccc([N+](=O)[O-])o3)cc2Cl)CC1 | 75.4 | 97.5
85 | COc1ccc(-c2cc3ccccc3c(=O)o2)cc1 | 49.4 | 56.6
86 | Cc1cccc(N(Cc2ccccc2)C(=O)CCl)c1 | 99 | 99.1
87 | c1cncc(-c2nc3cc4ccccc4cc3[nH]2)c1 | 66.7 | 57.3
88 | CCN1CCN(c2ccc(S(=O)(=O)N3CCCCC3)cc2NC(=O)c2ccc([N+](=O)[O-])s2)CC1 | 49.6 | 54.1
89 | COc1cc(C2CC(c3cccs3)=NN2C(=O)CCl)ccc1OC(F)F (centres undefined) | 99.5 | 99.5
90 | Cc1ccc(CN2[C@@H](Cc3ccccc3)C(=O)CS2(=O)=O)cc1 | 81 | 60.2
91 | CCOc1ccccc1CNC(=O)C1CCN(c2nnc(C)c3c(C)n(-c4ccc(C)cc4)nc23)CC1 | 48.9 | 63.5
92 | COc1cc2ccccc2cc1C(=O)Nc1sc2c(c1C(N)=O)CCN(C(C)C)C2 | 79.4 | 98.2
